Assay results from PubChem BioAssay AID488841 (Sanford-Burnham Center for Chemical Genomics, 2010).
The whole screen tested about 1,400 compounds, of which about 380 (27%) were called active.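 Rule for the calls: active = mean inhibition above 50% across duplicate retests at 10 µM; inactive = the rest.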 The list shows a part of the results.

Test: yeast NALP1 reporter signal suppression – S. cerevisiae, luminescence, single concentration, NALP1 inhibitor project, confirmation (AID 488841);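 note: plate controls were DMSO in galactose medium for no effect and cells in plain SD medium for full effect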
Conditions: S. cerevisiae NALP1/ASC/Caspase-1 reporter, beta-gal luminescence; at 10 µM; active compounds read high

inhibition, inactive:
CCOC(=O)C1CCN(C(=O)c2cc3cc4cc(OC)ccc4nc3o2)CC1 45.9%
COc1ccccc1C(=O)Nc1ccc(OCc2nnc3c4ccccc4c(C)nn23)cc1 36.5%
O=C(NC(CO)Cc1ccc([N+](=O)[O-])cc1)C(Cl)Cl (stereo not given) 29.8%
Cc1nc2cc(C(=O)NCc3ccc4c(c3)OCO4)ccc2n1-c1ccc(Br)cc1 43.1%
CSC1=N/C(=C\c2cccnc2)C(=O)N1c1ccccc1 30.7%
CCc1oc2ccccc2c1C(=O)CCN1CCCCC1 37.6%
CC1CCCC(C)N1C(=O)CN1CCN(c2nc(-c3ccc(F)cc3)cs2)CC1 (stereo not given) 19.6%
Cn1nc(-c2ccccc2)c(-c2nc(-c3ccc(Cl)cc3)no2)c1Cl 16.6%
CCN1/C(=C/c2ccc3ccc(C)cc3[n+]2CC)Sc2ccccc21 21.4%
CC(C)Cc1nnc(NC(=O)CSc2nc(N)cc(=O)[nH]2)s1 23.4%
COc1cccc(N2C(=O)C(O)=C(C(C)=O)C2c2ccc(OC)c(OC)c2)c1 (stereo not given) 33.1%
CCCCCCCCCCOC(=O)Cn1c(COc2ccc(Cl)cc2)[n+](C)c2ccccc21 34%
CCCCC(C(=O)NC1CCCC1)N(Cc1ccco1)C(=O)Cn1nnc(-c2ccc(F)cc2)n1 (stereo not given) 27.3%
CCOC(=O)CNC(c1ccccc1)c1cc(Br)ccc1NC(=O)CCN1CCOCC1 (stereo not given) 27.6%
COc1ccc(CNCCSc2nnnn2C)cc1OC 49%
Clc1ccc(N2CCN(c3cnc4ccccc4n3)CC2)cc1 37.4%
COc1ccc(C(=O)Cn2c(C(=O)/C=C/c3ccccc3)nc3ccccc32)cc1 25.8%
CCOC(=O)c1sc(NC(=O)Nc2cccc(Cl)c2)cc1C 5.75%
COc1cc2ccccc2c2c1CCCC2=O 27.6%
S=C(NC1CCCCC1)NN(c1ccccc1)c1ccccc1 21.3%
CC1Cc2ccccc2N1CC(=O)Nc1ccc2c(c1)OC(F)(F)O2 (stereo not given) 30.3%
CNC(=O)c1ccsc1NC(=O)c1sc2ccccc2c1Cl 33.5%
Cc1ccc(/C(COc2ccccc2O)=N\O)cc1 44%
CCCCOc1ccccc1NC(=O)c1ccco1 34.8%
O=C1/C(=C\c2cccnc2)CN(Cc2ccccc2)C/C1=C\c1cccnc1 22.2%
CNCc1ccccc1Sc1cc(O)ccc1O 26.8%
CC(C)OC(=O)COc1ccc(-c2ccccc2)cc1 25.2%
Oc1c(Cl)cc(Cl)c2c1NCCC2 41.9%
COc1ccc(N(C)C2=NS(=O)(=O)c3ccccc32)cc1 27.9%
N=c1n(CC(=O)c2ccc([N+](=O)[O-])cc2)c2ccccc2n1Cc1ccccc1Cl 25.6%
O=C(c1ccccc1)c1ccc(OCC(O)CNC2CCCc3ccccc32)cc1 (stereo not given) 32.6%
O=C1C2C3C=CC(C2C(=O)N1CCCO)C1C2C(=O)N(CCCO)C(=O)C2C31 (stereo not given) 17.4%
CC(=O)/C=C/n1c(=S)oc2ccccc21 6.85%
Cc1c(C(=O)N2CCOCC2)[nH]c2ccc(OCc3ccccc3)cc12 29.4%
COCC(=O)OCC(=O)Nc1cc(C(C)(C)C)nn1-c1ccccc1 25.4%
c1cnc2c(c1)ccc1cccnc12 40.4%
COc1cc(-c2nc(C(F)(F)F)c(OC)o2)cc(OC)c1OC 28.9%
CCN(CC)S(=O)(=O)c1ccc(NS(=O)(=O)c2cccs2)cc1 16.4%
O=S(=O)(Cc1cc(Sc2ccccc2)nc(-c2ccccc2)n1)c1ccccc1 19.4%
CCOP(=O)(C1=C(O)C(=O)C(C(C)(C)C)=CC1=O)c1ccccc1 (stereo not given) 24.9%
COc1ccc(OCCCC(=O)NCC(C)C)cc1 32.4%
COc1ccc(OC)c(NC(=O)c2sc3nc(Cc4ccccc4)cc(C(F)(F)F)c3c2N)c1 23.5%
O=C(Nc1ccc(Cl)cc1)C1=Cc2ccccc2OC1 48.8%
CC1CCC2C(=O)N(c3ccc(C(=O)Oc4cccc5cccnc45)cc3)C(=O)C2C1 (stereo not given) 31.1%
O=C(COc1ccccc1Cl)NCCC1=CCCCC1 38.7%
CS(=O)(=O)N1N=C(c2ccco2)CC1c1ccc(Cl)cc1 (stereo not given) 19.9%
CCOCCCn1c(=NC(C)=O)c(C(=O)OCC)cc2c(=O)n3ccccc3nc21 23.1%
O=C(NC1CCCC1)c1ccc(CN2CCOCC2)cc1 33.8%

inhibition, active:
O=[N+]([O-])c1cc(C(F)(F)F)ccc1NCCc1c[nH]c2ccc(O)cc12 51.8%
Cc1ccc(C(=O)Nc2ccc3nc(C)sc3c2)s1 77%
COc1ccc(C(=O)NC(=S)Nc2ccccc2N2CCCCC2)cc1[N+](=O)[O-] 51.9%
O=C(NCc1ccco1)c1cnn2c1NC(c1ccc(Br)cc1)CC2C(F)(F)F (stereo not given) 50.6%
COc1ccccc1OCC(=O)NCCSCc1ccc(Cl)cc1 56.6%
COC(=O)/C=C/C(=O)N1CCN(c2cccc(Cl)c2)CC1 54.7%
CCOc1ccc(NC(=O)c2csc3c2CCCC3)cc1 52.4%
O=[N+]([O-])c1ccc(OCC(O)CN2CCN(c3ccccc3F)CC2)cc1 (stereo not given) 55.2%
O=C(CCl)Nc1cc(-c2ccccc2)nn1-c1ccccc1 68.9%
CNc1nc(SCc2ccc(C)cc2)nc2c1CCCC2 98.8%
O=C(c1ccc(Br)s1)N1CCN(C/C=C/c2ccccc2)CC1 50.6%
CNC(=O)c1nnsc1S(=O)c1ccc(Cl)cc1 (stereo not given) 88.7%
S=c1[nH]nc(-c2ccco2)n1/N=C/c1cccc(Cl)c1Cl 56%
CCOC(=O)/C=C/C(=O)Nc1cccc([N+](=O)[O-])c1 66.3%
Cc1cc(N/N=C/c2ccccc2)nc(NCc2ccccc2)n1 58.4%
Cc1ccn2cc(-c3ccc(NC(=O)c4ccco4)cc3)nc2c1 82.7%
C=C(C(=O)c1ccccc1)C(C)C(=C)C(=O)c1ccccc1 59.5%
